Our source for the binding signal values is paper PMC7862700, “An all-to-all approach to the identification of sequence-specific readers for epigenetic DNA modifications on cytosine”.

Holding throughout (test): DAPPL (digital affinity profiling via proximity ligation, sequencing); 10 mM Tris-HCl pH 7.5, 50 mM NaCl, 1 mM DTT, 4% glycerol, room temperature, 30 min; GST-TFs on glutathione beads, 16-mer random dsDNA library, 0.1% formaldehyde crosslink after washing; high values mean tight binding
One test addresses T1, FEV (Homo sapiens, UniProt Q99581 1-238).
T1 sequence: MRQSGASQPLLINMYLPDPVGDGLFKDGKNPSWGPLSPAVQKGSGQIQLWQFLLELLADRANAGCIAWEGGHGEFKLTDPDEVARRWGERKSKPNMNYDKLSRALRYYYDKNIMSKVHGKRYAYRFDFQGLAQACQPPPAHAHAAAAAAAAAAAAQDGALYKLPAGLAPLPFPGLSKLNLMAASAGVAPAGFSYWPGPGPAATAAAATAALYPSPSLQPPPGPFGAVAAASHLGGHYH
The following applies: protein: recombinant; tags: N-terminal GST; dsDNA, one strand shown. The method in brief:
(§1)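 Beads coated with glutathione captured GST-fused human transcription factors that had been expressed in yeast, and the factors were then given DNA barcodes and pooled with a tag-only sample. The pools were incubated with 200 nmole of a random double-stranded 16-mer DNA library in Tris/NaCl/DTT/glycerol buffer for 30 min at room temperature, washed, crosslinked with 0.1% formaldehyde and proximity-ligated with BsaI/T4 ligase at 37 °C for 1 h. PCR amplification and Illumina NextSeq500 sequencing came last. Binding signal is each hexamer's read frequency for a factor divided by its frequency for the tag-only sample.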

For a further test, the target named is ETV5 (Homo sapiens, UniProt P41161 1-510). The following applies: protein: recombinant; tags: N-terminal GST; dsDNA, one strand shown. The method in brief:
as §1

The target in a further test is HSF1 (Homo sapiens, UniProt Q00613 1-529). The settings on record: protein: recombinant; tags: N-terminal GST; chain copies: 3; dsDNA, one strand shown. The method in brief:
as §1

The target in a further test is T2, SPIC (Homo sapiens, UniProt Q8N5J4 1-248).
T2 sequence: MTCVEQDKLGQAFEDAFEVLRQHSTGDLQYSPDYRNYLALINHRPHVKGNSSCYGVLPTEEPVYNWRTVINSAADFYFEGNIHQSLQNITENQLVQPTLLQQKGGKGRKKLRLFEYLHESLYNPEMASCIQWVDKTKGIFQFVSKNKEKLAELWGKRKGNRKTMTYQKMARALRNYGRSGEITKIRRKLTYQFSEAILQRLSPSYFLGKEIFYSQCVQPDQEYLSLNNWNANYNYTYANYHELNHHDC
The following applies: protein: recombinant; tags: N-terminal GST; dsDNA, one strand shown. The gist of the method:
as §1

Another test addresses ELF4 (Homo sapiens, UniProt Q99607 1-663). The settings on record: protein: recombinant; tags: N-terminal GST; dsDNA, one strand shown. The method in brief:
as §1

A further test deals with T3, ELK4 (Homo sapiens, UniProt P28324-2 1-405).
T3 sequence: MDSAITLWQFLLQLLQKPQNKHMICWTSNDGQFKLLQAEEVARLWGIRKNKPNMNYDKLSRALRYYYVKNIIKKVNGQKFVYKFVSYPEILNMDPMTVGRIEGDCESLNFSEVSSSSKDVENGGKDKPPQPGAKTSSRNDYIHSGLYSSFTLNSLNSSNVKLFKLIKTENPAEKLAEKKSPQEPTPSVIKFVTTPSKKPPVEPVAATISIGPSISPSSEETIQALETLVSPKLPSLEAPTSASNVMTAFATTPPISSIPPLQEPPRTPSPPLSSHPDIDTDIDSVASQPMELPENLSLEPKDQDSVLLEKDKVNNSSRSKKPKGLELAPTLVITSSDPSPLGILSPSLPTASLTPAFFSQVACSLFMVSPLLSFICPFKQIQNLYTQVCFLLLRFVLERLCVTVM
The settings on record: protein: recombinant; tags: N-terminal GST; dsDNA, one strand shown. The method in brief: as §1

Another test deals with T4, ETV2 (Homo sapiens, UniProt O00321 1-342).
T4 sequence: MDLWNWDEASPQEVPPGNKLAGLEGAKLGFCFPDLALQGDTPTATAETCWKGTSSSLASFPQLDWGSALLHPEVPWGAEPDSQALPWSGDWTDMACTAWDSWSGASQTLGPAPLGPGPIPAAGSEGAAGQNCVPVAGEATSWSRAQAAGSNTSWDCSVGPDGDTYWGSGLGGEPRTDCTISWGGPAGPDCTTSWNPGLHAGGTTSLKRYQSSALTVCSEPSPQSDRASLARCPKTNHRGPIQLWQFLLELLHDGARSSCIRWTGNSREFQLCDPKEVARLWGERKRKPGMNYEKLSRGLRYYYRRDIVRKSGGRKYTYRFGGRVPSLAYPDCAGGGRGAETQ
The settings on record: protein: recombinant; tags: N-terminal GST; dsDNA, one strand shown. The gist of the method: as §1

The next test concerns the target T5, ELF3 (Homo sapiens, UniProt P78545 1-371).
T5 sequence: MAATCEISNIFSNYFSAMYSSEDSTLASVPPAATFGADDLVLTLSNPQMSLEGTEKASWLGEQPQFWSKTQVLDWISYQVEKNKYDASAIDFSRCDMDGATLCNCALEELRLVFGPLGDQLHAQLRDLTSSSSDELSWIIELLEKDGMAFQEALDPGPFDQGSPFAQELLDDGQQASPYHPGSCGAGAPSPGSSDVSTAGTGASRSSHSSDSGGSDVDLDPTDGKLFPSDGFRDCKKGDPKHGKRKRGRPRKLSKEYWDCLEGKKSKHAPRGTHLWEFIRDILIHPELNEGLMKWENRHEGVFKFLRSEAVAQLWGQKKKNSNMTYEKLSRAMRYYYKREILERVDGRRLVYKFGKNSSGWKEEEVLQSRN
The settings on record: protein: recombinant; tags: N-terminal GST; dsDNA, one strand shown. The method in brief:
as §1

In the next test the target is CRX (Homo sapiens, UniProt O43186 1-299). The following applies: protein: recombinant; tags: N-terminal GST; dsDNA, one strand shown. The gist of the method: as §1
For another test, the target named is ETV1 (Homo sapiens, UniProt P50549 1-477). The following applies: protein: recombinant; tags: N-terminal GST; dsDNA, one strand shown. The gist of the method: as §1
The next test concerns the target T6, ERF (Homo sapiens, UniProt P50548 1-548).
T6 sequence: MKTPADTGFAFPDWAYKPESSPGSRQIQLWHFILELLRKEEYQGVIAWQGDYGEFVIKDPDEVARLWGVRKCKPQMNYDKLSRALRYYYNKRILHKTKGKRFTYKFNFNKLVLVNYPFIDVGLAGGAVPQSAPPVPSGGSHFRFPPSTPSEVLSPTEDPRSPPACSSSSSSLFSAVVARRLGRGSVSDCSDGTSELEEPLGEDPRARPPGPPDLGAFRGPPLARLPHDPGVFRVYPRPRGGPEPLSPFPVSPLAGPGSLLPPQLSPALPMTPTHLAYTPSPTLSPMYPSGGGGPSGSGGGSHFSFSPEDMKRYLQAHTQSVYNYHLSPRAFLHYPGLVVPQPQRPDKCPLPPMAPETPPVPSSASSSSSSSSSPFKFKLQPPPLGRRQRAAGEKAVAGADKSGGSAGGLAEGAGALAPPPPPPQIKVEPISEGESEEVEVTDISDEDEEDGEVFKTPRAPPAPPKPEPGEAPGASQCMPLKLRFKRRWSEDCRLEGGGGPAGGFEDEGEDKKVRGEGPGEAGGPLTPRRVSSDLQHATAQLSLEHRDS
The settings on record: protein: recombinant; tags: N-terminal GST; dsDNA, one strand shown. The gist of the method:
as §1

The target in a further test is T7, ETV3L (Homo sapiens, UniProt Q6ZN32 1-361).
T7 sequence: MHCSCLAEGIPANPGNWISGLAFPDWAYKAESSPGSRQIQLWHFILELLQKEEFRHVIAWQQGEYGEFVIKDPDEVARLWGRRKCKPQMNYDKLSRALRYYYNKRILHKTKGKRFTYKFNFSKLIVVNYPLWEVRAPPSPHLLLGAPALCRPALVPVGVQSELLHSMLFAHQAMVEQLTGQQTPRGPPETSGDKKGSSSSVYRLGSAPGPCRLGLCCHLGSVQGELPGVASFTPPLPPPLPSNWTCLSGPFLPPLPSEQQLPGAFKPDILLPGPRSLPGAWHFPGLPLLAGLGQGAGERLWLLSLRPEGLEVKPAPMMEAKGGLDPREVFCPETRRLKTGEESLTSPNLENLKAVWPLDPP
The settings on record: protein: recombinant; tags: N-terminal GST; dsDNA, one strand shown. The gist of the method:
as §1

A further test addresses T8, ETS2 (Homo sapiens, UniProt P15036 1-469).
T8 sequence: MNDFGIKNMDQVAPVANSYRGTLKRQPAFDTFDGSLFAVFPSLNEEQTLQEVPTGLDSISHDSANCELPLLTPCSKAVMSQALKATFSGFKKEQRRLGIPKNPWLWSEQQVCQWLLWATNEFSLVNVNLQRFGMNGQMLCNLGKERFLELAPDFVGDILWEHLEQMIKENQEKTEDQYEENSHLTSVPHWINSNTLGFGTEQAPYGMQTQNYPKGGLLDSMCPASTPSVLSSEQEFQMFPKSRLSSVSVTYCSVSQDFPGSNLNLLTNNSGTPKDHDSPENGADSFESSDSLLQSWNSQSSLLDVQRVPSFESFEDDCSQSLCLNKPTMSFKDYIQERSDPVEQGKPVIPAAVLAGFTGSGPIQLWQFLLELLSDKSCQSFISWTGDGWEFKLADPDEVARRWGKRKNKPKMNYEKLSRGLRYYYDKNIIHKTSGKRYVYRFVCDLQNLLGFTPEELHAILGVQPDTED
The following applies: protein: recombinant; tags: N-terminal GST; dsDNA, one strand shown. The gist of the method: as §1

The target of the next test is T9, SPDEF (Homo sapiens, UniProt O95238 1-335).
T9 sequence: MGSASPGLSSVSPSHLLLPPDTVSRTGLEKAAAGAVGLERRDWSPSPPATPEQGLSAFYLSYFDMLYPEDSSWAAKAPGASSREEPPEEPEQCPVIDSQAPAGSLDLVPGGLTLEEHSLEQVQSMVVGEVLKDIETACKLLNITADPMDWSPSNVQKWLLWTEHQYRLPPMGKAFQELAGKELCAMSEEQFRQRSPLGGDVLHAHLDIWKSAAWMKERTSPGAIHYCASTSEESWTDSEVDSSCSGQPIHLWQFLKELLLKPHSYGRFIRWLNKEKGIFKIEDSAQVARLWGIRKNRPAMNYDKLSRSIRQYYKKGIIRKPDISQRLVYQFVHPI
The following applies: protein: recombinant; tags: N-terminal GST; dsDNA, one strand shown. The gist of the method:
as §1

In the next test the target is T10, ETV7 (Homo sapiens, UniProt Q9Y603 1-341).
T10 sequence: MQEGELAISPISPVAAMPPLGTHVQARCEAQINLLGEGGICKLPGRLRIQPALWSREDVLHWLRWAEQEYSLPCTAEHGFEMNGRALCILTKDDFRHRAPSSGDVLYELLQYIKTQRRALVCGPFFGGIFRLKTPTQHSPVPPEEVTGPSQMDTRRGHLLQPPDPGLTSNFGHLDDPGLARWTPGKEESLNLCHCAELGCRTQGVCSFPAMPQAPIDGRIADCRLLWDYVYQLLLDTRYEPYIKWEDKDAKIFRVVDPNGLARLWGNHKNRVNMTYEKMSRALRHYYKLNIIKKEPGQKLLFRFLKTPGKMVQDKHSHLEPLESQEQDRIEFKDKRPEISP
The following applies: protein: recombinant; tags: N-terminal GST; dsDNA, one strand shown. The method in brief:
as §1

The next test concerns the target T11, ELF5 (Homo sapiens, UniProt Q9UKW6-2 1-255).
T11 sequence: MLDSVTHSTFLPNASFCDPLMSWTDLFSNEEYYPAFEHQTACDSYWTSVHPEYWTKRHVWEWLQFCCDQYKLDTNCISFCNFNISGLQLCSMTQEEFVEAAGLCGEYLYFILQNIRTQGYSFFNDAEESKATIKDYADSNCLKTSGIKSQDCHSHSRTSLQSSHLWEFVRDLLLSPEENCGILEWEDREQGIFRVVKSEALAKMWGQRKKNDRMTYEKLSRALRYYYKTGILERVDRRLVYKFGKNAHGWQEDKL
The following applies: protein: recombinant; tags: N-terminal GST; dsDNA, one strand shown. The gist of the method: as §1

The next test has as its target T12, ETV3 (Homo sapiens, UniProt P41162-2 1-143).
T12 sequence: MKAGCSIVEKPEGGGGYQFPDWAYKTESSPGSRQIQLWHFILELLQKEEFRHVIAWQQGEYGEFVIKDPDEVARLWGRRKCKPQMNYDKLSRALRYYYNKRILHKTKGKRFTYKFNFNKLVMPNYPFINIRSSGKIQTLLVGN
The settings on record: protein: recombinant; tags: N-terminal GST; dsDNA, one strand shown. The method in brief: as §1

The target of the next test is ETV6 (Homo sapiens, UniProt P41212 1-452). The following applies: protein: recombinant; tags: N-terminal GST; dsDNA, one strand shown. The method in brief:
as §1

Chain of ETV1 (P50549 whole entry): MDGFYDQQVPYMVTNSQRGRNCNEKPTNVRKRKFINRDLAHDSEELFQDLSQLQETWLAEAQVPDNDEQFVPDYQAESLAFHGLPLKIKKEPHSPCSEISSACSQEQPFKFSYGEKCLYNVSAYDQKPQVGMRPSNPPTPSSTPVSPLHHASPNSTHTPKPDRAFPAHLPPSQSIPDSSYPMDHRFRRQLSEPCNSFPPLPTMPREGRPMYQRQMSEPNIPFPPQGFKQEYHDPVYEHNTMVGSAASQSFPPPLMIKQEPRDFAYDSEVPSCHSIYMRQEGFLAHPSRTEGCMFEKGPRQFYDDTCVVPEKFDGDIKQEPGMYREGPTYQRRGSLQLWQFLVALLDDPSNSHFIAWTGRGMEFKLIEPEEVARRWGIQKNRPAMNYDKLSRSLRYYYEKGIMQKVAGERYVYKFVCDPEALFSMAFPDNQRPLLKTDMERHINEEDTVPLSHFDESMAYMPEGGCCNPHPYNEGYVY
Chain of ETV5 (P41161 whole entry): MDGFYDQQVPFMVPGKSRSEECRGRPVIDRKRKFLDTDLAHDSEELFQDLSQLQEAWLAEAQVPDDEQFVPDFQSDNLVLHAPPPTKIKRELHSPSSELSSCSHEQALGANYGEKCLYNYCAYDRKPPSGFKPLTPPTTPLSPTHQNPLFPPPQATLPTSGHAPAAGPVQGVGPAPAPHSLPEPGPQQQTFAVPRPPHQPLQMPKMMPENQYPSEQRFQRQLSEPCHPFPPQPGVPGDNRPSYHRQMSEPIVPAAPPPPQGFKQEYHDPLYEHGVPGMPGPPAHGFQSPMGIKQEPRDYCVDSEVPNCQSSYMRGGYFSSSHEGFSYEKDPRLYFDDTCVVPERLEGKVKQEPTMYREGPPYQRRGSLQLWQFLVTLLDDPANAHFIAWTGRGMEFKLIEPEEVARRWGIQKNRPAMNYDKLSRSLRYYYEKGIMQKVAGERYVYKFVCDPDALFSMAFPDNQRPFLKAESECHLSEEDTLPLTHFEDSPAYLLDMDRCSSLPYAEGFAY
Chain of ELF4 (Q99607 whole entry): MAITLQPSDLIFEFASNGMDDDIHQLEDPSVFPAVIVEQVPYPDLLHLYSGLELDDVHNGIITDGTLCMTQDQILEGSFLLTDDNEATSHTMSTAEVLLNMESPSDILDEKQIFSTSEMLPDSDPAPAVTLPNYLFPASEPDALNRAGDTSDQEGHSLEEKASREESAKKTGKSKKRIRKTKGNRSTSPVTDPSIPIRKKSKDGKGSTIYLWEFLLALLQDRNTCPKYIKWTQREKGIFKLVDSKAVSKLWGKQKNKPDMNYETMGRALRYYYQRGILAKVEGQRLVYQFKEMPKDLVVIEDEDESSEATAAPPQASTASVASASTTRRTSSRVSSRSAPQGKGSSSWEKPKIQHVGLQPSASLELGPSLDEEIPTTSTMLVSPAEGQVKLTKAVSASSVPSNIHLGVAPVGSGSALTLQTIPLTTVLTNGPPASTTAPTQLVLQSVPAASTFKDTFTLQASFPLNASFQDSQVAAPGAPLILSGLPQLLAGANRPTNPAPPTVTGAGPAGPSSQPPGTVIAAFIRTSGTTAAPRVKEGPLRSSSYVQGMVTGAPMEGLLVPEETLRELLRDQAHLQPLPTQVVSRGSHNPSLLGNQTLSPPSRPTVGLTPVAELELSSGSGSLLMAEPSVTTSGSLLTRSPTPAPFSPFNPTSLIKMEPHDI
Chain of CRX (O43186 whole entry): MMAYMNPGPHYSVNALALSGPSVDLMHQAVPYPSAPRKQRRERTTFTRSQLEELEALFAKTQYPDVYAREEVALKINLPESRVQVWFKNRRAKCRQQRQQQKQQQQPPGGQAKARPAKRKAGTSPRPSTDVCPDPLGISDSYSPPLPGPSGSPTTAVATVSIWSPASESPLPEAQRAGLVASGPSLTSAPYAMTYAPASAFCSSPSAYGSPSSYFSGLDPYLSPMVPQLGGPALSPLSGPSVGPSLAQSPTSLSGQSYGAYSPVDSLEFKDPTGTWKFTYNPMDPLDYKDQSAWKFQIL
Chain of ETV6 (P41212 whole entry): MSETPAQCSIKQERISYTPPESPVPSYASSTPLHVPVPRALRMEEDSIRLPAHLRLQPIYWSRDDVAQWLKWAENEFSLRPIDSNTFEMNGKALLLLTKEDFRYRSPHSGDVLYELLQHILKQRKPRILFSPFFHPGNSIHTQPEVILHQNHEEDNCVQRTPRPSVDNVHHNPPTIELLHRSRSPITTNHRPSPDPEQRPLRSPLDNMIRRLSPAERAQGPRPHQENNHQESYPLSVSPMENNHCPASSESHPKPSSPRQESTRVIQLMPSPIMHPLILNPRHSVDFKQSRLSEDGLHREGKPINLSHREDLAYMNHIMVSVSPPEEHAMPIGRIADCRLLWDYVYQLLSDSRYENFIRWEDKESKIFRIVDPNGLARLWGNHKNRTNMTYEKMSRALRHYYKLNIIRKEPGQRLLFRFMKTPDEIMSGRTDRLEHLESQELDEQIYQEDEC
Chain of HSF1 (Q00613 whole entry): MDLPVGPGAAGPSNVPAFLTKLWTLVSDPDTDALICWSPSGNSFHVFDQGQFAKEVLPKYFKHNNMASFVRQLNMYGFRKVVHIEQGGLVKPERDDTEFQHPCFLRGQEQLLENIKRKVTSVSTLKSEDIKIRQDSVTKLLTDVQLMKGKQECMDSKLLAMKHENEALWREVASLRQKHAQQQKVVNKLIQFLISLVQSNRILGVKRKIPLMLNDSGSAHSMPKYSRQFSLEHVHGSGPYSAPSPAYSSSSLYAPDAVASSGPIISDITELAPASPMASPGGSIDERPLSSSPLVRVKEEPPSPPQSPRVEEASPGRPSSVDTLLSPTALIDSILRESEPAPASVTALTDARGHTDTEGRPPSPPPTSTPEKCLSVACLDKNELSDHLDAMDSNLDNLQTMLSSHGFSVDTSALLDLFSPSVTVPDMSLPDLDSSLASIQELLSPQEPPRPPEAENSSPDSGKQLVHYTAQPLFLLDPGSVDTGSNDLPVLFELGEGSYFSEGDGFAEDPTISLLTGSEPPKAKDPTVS

For CATTCC, the binding signal in the test with FEV was 1.21 fold enrichment (6-mer frequency, TF over GST control); in the test with ETV5, 1.29 fold enrichment (6-mer frequency, TF over GST control); with HSF1, 1.67 fold enrichment (6-mer frequency, TF over GST control); with SPIC, 1.11 fold enrichment (6-mer frequency, TF over GST control); in the test with ELF4, 1.27 fold enrichment (6-mer frequency, TF over GST control); with ELK4, 1.28 fold enrichment (6-mer frequency, TF over GST control). In addition, the binding signal with ETV2 is 1.31 fold enrichment (6-mer frequency, TF over GST control); with ELF3, 1.2 fold enrichment (6-mer frequency, TF over GST control); in the test with CRX it was 1.07 fold enrichment (6-mer frequency, TF over GST control); with ETV1 it was 1.19 fold enrichment (6-mer frequency, TF over GST control); with ERF, 1.22 fold enrichment (6-mer frequency, TF over GST control); with ETV3L it was 1.28 fold enrichment (6-mer frequency, TF over GST control). The binding signal is 1.28 fold enrichment (6-mer frequency, TF over GST control) with ETS2; 1.29 fold enrichment (6-mer frequency, TF over GST control) in the test with SPDEF; 1.19 fold enrichment (6-mer frequency, TF over GST control) in the test with ETV7; 1.28 fold enrichment (6-mer frequency, TF over GST control) with ELF5; 1.27 fold enrichment (6-mer frequency, TF over GST control) with ETV3; 1.3 fold enrichment (6-mer frequency, TF over GST control) with ETV6.
